The values below come from PubChem BioAssay (EPA / NIEHS).

A short description of experiment [1]: CEETOX_H295R_11DCORT: CeeTox H295R High-throughput Steroidogenesis Assay for 11-Deoxycortisol (11DCORT) (AID 2283432).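 On AC50: 11-deoxycortisol secreted into the medium measured by LC-MS/MS.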 As to conditions: actives raise or lower the signal. An outline of the steps:
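Steroidogenesis in human H295R cells: 48 h chemical exposure after forskolin priming, 11-deoxycortisol measured by LC-MS/MS.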

Experiment [2] is described as follows: CEETOX_H295R_OHPREG: CeeTox H295R High-throughput Steroidogenesis Assay for OH-Pregnenolone (OHPREG) (AID 2283434). Particulars: actives raise or lower the signal. The method, boiled down:
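H295R, 10 uM forskolin pre-stim 48 h; test chemical 48 h, 0.1% DMSO final. MTBE extraction, reverse-phase C18 HPLC-ESI+ MS/MS of medium. Gain/loss vs DMSO; viability by MTT in same wells.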

Experiment [3] can be described thus: CEETOX_H295R_OHPROG: CeeTox H295R High-throughput Steroidogenesis Assay for OH-Progesterone (OHPROG) (AID 2283435).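 On AC50: 17alpha-hydroxyprogesterone secreted into medium measured by HPLC-MS/MS.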 As to conditions: actives raise or lower the signal. The method, boiled down: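 Medium steroid levels read by LC-MS/MS after 48 h chemical treatment (0.1% DMSO) of human adrenal H295R cells that had been forskolin-primed (10 uM, 48 h). Gain or loss fitted against DMSO; MTT cytotoxicity checked per well.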

A short description of experiment [4]: CEETOX_H295R_CORTIC: CeeTox H295R High-throughput Steroidogenesis Assay for Corticosterone (CORTIC) (AID 2283437).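 Further: corticosterone secreted into medium quantified by mass spectrometry.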 Particulars: actives raise or lower the signal. The method, boiled down: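 48 h forskolin (10 uM) prestim, then 48 h chemical exposure, final DMSO 0.1%. Readout: corticosterone in medium by LC-MS/MS after MTBE extraction. Gain/loss fit vs DMSO; MTT viability in same wells.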

A short description of experiment [5]: CEETOX_H295R_CORTISOL: CeeTox H295R High-throughput Steroidogenesis Assay for Cortisol (AID 2283438).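 Further: cortisol secreted into medium quantified by LC-MS/MS.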 Particulars: actives raise or lower the signal. The method, boiled down: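 Cortisol measured by HPLC-MS/MS after MTBE extraction of medium from H295R cells exposed 48 h to chemical (0.1% DMSO), following 48 h prestimulation with 10 uM forskolin. Viability assessed by MTT in the same wells.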

A short description of experiment [6]: CEETOX_H295R_DOC: CeeTox H295R High-throughput Steroidogenesis Assay for DOC (AID 2283439). Particulars: actives raise or lower the signal. The method, boiled down: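 11-Deoxycorticosterone quantified in medium by MTBE extraction and HPLC-MS/MS after 48 h chemical exposure (0.1% DMSO) of forskolin-primed (10 uM, 48 h) H295R cells. Same-well MTT viability; data fitted bidirectionally against DMSO.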

Experiment [7] can be described thus: CEETOX_H295R_PROG: CeeTox H295R High-throughput Steroidogenesis Assay for Progesterone (PROG) (AID 2283442).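 On AC50: human H295R adrenal cells primed with 10 µM forskolin before dosing.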 Particulars: actives raise or lower the signal. An outline of the steps:
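H295R human adrenal cells were prestimulated with 10 uM forskolin for 48 h, then exposed to test chemical (0.1% DMSO final) for 48 h. Medium progesterone was MTBE-extracted and quantified by HPLC-MS/MS, with bidirectional fitting against DMSO.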

For experiment [8], the system named is Sodium/Iodide Symporter (NIS), SLC5A5 (gene 6528). As to the kind of experiment: CPHEA_Stoker_NIS_Inhibition_RAIU: CPHEA's Radioactive Iodide Uptake (RAIU) Assay for Sodium/Iodide Symporter (NIS) Inhibition, Stoker and Laws Labs (AID 2283841; active means hit-call score of the fitted dose curve at least 0.9, where 1 is the maximum). An outline of the steps: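 Test chemicals, six concentrations from 0.001 to 100uM in 0.5% DMSO, were co-incubated with carrier-free 125I (final 329pM) on hNIS-HEK293T-EPA monolayers in pH 7.4 HEPES-buffered HBSS. Plates stood 2 hours at room temperature, then were washed cold and counted.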

The nature of experiment [9]: CPHEA_Stoker_NIS_Cytotoxicity: Cytotoxicity Assessment for CPHEA's Radioactive Iodide Uptake (RAIU) Assay for Sodium/Iodide Symporter (NIS) Inhibition, Stoker and Laws Labs (AID 2283897; active means hit-call score of the fitted dose curve at least 0.9, where 1 is the maximum;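 on AC50: active means loss of ATP signal versus DMSO meaning cytotoxicity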). An outline of the steps: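 Viability in hNIS-HEK293T-EPA cells is scored as a drop in luciferase-detected ATP following 2-hour room-temperature exposure (0.001–100uM; triplicate wells, three cell passages), with DMSO as negative control.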

For experiment [10], the target named is Nucleoli Translocation, AR (gene 367) (UniProt P10275). As to the kind of experiment: UPITT_HCI_U2OS_AR_TIF2_Nucleoli_Antagonist: University of Pittsburgh U2OS Androgen Receptor-Transcriptional Intermediary Factor 2 (AR-TIF2) Antagonism High Content Imaging Assay for Nucleoli Translocation (AID 2283997; active means hit-call score of the fitted dose curve at least 0.9, where 1 is the maximum). An outline of the steps:
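Compounds are added at 20 uM final concentration in 0.2% DMSO to U2OS cells carrying AR-RFP and TIF2-GFP fusions. Nucleolar AR-RFP fluorescence is then quantified by automated imaging. Antagonism is fitted positively against DHT baseline.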

Experiment [11] concerns the target human Phosphodiesterase 10 (PDE10), PDE10A (gene 10846) (UniProt Q9Y233). The experiment in a line: NVS_ENZ_hPDE10: NovaScreen (NVS) Enzymatic Assay for human Phosphodiesterase 10 (PDE10) (AID 2283195; active means hit-call score of the fitted dose curve at least 0.9, where 1 is the maximum). An outline of the steps:
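Biochemical single-readout PDE10A assay, cell-free, extracted protein. Compounds first screened at 25 uM in duplicate, hits then titrated to 50 uM max. Activity measured after 1 h; loss-of-signal fitted against DMSO negative control.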

Experiment [12] has as its target Peroxisome proliferator-activated receptor gamma (Homo sapiens) (UniProt P37231). The experiment in a line: OT_PPARg_PPARgSRC1_0480: Odyssey Thera (OT) 8-hour Protein-Complementation Assay for Peroxisome Proliferator-activated Receptor Gamma / SRC-1 Co-activator (AID 2283387; active means hit-call score of the fitted dose curve at least 0.9, where 1 is the maximum;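 further: nuclear to cytoplasmic split Venus YFP fluorescence ratio reporting PPARg SRC-1 interaction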). An outline of the steps:
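Split-YFP (IFP1/IFP2) PPARg/SRC-1 reporter, HEK293T, 37 °C, 5% CO2; 8 h compound; formaldehyde fix + Draq5; high-content imaging, N/C ratio, ≥350 cells/image, positive direction vs DMSO.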

The target of experiment [13] is Nuclear receptor subfamily 1 group I member 2 (Homo sapiens) (UniProt O75469). As to the kind of experiment: NVS_NR_hPXR: NovaScreen (NVS) Nuclear Receptor Binding Assay for human Pregnane X Receptor (PXR) (AID 2283365; active means hit-call score of the fitted dose curve at least 0.9, where 1 is the maximum;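 further: a drop in FRET signal versus DMSO baseline means the compound binds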). An outline of the steps:
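Cell-free binding assay with extracted human PXR protein, read by TR-FRET 2 h after dosing; loss of signal relative to DMSO baseline indicates binding. Primary screen at 25 uM in duplicate, actives retested in concentration series.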

In experiment [14] the target is Peroxisome proliferator-activated receptor gamma (Homo sapiens) (UniProt P37231). The experiment in a line: NVS_NR_hPPARg: NovaScreen (NVS) Nuclear Receptor Binding Assay for human Peroxisome Proliferator-activated Receptor gamma (PPARg) (AID 2283370; active means hit-call score of the fitted dose curve at least 0.9, where 1 is the maximum). The method, boiled down:
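Cell-free binding to extracted PPARg protein, read by fluorescence polarization 2 h after dosing; loss of signal relative to DMSO baseline marks displacement. Primary screen in duplicate at 25 uM, actives retested in concentration series.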

In experiment [15] the test system is Thyroperoxidase (TPO), gene 54314. As to the kind of experiment: CCTE_Simmons_AUR_rTPO: CCTE's Amplex UltraRed Assay for Thyroperoxidase (TPO) Inhibition, Simmons Lab (AID 2283662; active means hit-call score of the fitted dose curve at least 0.9, where 1 is the maximum;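 further: potency for loss of signal meaning inhibition of peroxidase activity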). The method, boiled down:
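Endpoint is decreased Amplex UltraRed fluorescence after a 30-min, 37C reaction of rat thyroid microsomes with 300 uM H2O2. Eight test concentrations (5 nM–87.5 uM final) in 0.5% DMSO, three biological replicates each.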

The nature of experiment [16]: CCTE_Simmons_CellTiterGLO_HEK293T: Viability Assessment in CCTE's Assays for Thyroperoxidase (TPO) Inhibition, Simmons Lab (AID 2283665; active means hit-call score of the fitted dose curve at least 0.9, where 1 is the maximum;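 on AC50: cells exposed to compound for 24 h before readout; actives reduce ATP signal below DMSO vehicle meaning cytotoxicity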). The method, boiled down:
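Luciferase-coupled ATP content after 24 h exposure gives viability; 8-point series from 5 nM to 87.5 uM final in 0.5% DMSO. Human HEK293T cells, 1% FBS medium, three biological replicates, dichlone positive control.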
(Cellular ATP, detected with luciferase, serves as a proxy for viable cell number.)

Experiment [17] concerns the target Luciferin 4-monooxygenase (Photinus pyralis) (UniProt P08659). As to the kind of experiment: CCTE_Simmons_QuantiLum_inhib_2: CCTE's Firefly Luciferase Inhibition Assay, Simmons Lab (AID 2283767; active means hit-call score of the fitted dose curve at least 0.9, where 1 is the maximum;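 on AC50: potency for inhibitors that lower luciferase luminescence relative to DMSO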). An outline of the steps:
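Eight test concentrations, 5 nM up to 87.5 uM final, preincubated 30min at 37C in the dark with purified luciferase (0.5% DMSO final). Detection reagent (150uM D-luciferin, 147uM dATP, 75uM CoA, pH 7.8) injected per well before kinetic luminescence read; three replicates.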

The target of experiment [18] is rat Peripheral-type Benzodiazepine Receptor (PBR), Tspo (gene 24230) (UniProt P16257). As to the kind of experiment: NVS_MP_rPBR: NovaScreen (NVS) Membrane Protein Assay for rat Peripheral-type Benzodiazepine Receptor (PBR) (AID 2283335; active means hit-call score of the fitted dose curve at least 0.9, where 1 is the maximum). The method, boiled down: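 Competitive displacement of specific radioligand from rat kidney membrane PBR, read by filtration and scintillation after 1 h. Compounds first tested at 25 uM in duplicate, then in concentration series; signal loss relative to DMSO.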

Experiment [19] is described as follows: CCTE_Padilla_ZF_Score.General: CCTE's 144 Hour Post-fertilization zebrafish Assay Score for General Malformation, Padilla Lab (AID 2284411). The method, boiled down: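 Malformation, death and hatching were scored at 6 dpf by two blinded observers under a stereo microscope. Embryos were dosed singly from 6-8 hpf in sealed plates of 10% Hanks' at 26C and rinsed on 5 dpf; DMSO baseline.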

Records with an inconclusive call do not appear. A structure can be active in one record and inactive in another. The source made the active and inactive calls. How the source made its calls, unless noted: active means hit-call score of the fitted dose curve at least 0.9, where 1 is the maximum; inactive means score below 0.9.

Sequence of human Phosphodiesterase 10 (PDE10), PDE10A (gene 10846) (Q9Y233 whole entry, looked up): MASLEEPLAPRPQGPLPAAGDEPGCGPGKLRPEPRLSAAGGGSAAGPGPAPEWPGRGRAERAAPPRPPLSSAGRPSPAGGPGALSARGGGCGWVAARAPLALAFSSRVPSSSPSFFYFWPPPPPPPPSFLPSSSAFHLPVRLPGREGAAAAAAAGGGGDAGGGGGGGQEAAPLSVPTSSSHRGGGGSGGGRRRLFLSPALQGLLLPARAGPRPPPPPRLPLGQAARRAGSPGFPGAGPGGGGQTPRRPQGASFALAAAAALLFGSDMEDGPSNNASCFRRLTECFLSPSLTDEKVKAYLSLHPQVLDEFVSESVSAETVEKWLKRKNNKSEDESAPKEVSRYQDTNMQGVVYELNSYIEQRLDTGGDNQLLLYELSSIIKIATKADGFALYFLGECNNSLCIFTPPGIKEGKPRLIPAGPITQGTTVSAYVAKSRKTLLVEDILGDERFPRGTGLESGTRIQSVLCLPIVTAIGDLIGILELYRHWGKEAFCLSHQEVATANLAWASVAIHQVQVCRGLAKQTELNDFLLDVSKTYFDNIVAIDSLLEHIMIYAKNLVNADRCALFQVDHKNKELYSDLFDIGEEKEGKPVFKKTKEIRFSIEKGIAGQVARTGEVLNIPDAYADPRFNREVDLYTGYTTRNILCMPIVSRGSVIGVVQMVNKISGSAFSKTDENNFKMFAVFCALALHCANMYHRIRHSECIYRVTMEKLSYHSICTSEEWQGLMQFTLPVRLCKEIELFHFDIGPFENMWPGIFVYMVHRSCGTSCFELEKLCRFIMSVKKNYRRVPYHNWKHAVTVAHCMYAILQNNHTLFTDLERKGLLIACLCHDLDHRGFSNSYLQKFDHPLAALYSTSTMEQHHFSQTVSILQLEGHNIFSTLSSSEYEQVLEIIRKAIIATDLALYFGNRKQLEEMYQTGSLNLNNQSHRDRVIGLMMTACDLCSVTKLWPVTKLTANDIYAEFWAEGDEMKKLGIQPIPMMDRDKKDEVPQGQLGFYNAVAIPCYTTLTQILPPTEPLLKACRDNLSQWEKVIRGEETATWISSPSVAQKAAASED
Sequence of Peroxisome proliferator-activated receptor gamma (Homo sapiens) (P37231 whole entry, looked up): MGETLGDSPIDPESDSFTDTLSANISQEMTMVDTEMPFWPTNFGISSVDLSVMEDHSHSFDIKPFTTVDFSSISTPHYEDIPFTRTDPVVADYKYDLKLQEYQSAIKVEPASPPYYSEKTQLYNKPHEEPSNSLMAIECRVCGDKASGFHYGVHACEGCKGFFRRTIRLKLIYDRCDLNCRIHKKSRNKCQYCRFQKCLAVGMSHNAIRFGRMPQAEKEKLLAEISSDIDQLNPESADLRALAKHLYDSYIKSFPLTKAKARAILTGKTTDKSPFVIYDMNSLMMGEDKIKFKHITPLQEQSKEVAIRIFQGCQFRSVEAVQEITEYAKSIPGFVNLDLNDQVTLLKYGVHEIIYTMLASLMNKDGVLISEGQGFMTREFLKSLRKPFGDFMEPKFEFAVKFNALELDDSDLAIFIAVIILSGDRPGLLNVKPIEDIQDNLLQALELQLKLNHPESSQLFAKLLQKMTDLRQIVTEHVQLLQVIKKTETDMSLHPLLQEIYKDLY
Sequence of Nucleoli Translocation, AR (gene 367) (P10275 whole entry, looked up, the tested form may be a part): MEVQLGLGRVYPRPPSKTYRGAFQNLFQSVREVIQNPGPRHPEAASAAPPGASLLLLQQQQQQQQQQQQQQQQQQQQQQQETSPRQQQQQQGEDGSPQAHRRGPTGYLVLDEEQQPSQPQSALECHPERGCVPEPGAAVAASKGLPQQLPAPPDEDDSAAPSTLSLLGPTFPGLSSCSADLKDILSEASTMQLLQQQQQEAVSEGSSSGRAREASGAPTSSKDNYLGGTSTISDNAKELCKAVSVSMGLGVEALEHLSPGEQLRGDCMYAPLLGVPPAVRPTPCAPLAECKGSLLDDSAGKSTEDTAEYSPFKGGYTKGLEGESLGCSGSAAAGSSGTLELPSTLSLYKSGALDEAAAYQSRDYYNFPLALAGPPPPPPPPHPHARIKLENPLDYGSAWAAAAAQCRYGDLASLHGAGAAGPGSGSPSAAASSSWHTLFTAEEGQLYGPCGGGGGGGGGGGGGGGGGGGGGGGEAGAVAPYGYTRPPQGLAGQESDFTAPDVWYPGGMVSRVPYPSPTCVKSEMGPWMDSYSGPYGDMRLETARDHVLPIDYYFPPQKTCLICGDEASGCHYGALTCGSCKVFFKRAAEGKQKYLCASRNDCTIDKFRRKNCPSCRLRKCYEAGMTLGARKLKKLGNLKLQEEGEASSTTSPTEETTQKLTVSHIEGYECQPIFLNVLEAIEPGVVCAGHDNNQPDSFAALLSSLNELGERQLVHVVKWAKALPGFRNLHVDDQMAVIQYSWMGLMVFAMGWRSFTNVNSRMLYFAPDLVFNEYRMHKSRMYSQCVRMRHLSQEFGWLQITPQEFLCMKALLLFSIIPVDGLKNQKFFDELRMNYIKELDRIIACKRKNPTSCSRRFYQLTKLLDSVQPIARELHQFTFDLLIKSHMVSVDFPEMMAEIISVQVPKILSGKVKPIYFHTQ
Sequence of Nuclear receptor subfamily 1 group I member 2 (Homo sapiens) (O75469 whole entry, looked up): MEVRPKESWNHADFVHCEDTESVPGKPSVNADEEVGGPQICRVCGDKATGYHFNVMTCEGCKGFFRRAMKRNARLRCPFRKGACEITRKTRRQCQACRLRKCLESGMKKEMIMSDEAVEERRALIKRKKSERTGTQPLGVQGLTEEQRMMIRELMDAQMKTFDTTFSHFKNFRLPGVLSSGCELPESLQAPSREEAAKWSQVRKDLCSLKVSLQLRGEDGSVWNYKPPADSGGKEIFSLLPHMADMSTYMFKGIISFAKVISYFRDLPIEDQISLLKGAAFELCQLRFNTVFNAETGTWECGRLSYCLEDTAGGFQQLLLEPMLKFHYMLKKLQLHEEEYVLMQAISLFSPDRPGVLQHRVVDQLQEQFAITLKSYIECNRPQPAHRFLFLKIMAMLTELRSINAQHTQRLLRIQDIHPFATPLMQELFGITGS
Sequence of Luciferin 4-monooxygenase (Photinus pyralis) (P08659 whole entry, looked up): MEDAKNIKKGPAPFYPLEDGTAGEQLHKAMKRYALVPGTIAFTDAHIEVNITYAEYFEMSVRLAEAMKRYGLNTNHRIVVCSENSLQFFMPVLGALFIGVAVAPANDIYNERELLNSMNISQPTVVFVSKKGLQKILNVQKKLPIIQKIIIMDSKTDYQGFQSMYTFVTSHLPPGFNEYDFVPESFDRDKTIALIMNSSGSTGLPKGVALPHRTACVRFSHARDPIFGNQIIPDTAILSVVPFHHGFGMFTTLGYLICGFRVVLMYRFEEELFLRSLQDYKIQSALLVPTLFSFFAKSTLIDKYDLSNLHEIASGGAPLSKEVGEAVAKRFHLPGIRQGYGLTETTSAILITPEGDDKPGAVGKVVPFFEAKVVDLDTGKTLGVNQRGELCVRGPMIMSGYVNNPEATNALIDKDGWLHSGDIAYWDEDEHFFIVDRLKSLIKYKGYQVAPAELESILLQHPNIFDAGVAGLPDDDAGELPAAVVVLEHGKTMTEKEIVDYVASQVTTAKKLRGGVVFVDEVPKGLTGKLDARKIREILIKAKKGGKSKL
Sequence of rat Peripheral-type Benzodiazepine Receptor (PBR), Tspo (gene 24230) (P16257 whole entry, looked up): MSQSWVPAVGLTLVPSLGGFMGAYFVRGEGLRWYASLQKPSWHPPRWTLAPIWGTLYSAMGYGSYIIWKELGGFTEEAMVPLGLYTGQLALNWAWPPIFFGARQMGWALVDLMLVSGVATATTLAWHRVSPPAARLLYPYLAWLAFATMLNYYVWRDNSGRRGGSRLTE

For orientation: AC50 means the concentration giving half of the maximal activity seen. As for `O=CNC(N1CCN(C(NC=O)C(Cl)(Cl)Cl)CC1)C(Cl)(Cl)Cl` (stereo not drawn), in experiment [1], the AC50 is 50 µM (active). For the same compound, the result in [2], in [3], in experiment [4], in experiment [5], in experiment [6] and in [7] was inactive. Moreover, the outcome in [8], in experiment [9] and in [10] was inactive.
Turning to `CN(C)N`, the result in [10] was inactive.
As for `CC(C)(C)C(O)C(Oc1ccc(-c2ccccc2)cc1)n1cncn1` (stereo not drawn), the values for the AC50 in [1] and in experiment [3] were 0.0464 µM (active) and 0.0566 µM (active), respectively. The compound was called inactive in experiment [2], in [4], in experiment [5], in experiment [6] and in [7].
As for `Nc1ccc(-c2ccc(N)c(N)c2)cc1N`, in experiment [11], the concentration at half-maximal activity (AC50) was 6.79 µM (active).
On to `Oc1cc(Cl)ccc1Cl`, for which the compound was called inactive in experiment [12], in [1], in [2], in experiment [4], in [5] and in experiment [6]. In addition, the half-maximal activity concentration (AC50) was 25.8 µM (active) in experiment [3] and 30.6 µM (active) in experiment [7].
Take `CC(C)(c1cc(Cl)c(O)c(Cl)c1)c1cc(Cl)c(O)c(Cl)c1`: the AC50 in experiment [13] was 5.12 µM (active); in [14], 1.54 µM (active); in experiment [15], 19.8 µM (active); in experiment [16], 90.8 µM (active); in experiment [8], 9.92 µM (active); in experiment [9], 81.3 µM (active). Also, the compound was classed as inactive in experiment [14] and in experiment [17].
Regarding `CC(C)CCCCCCCOP(=O)(Oc1ccccc1)Oc1ccccc1`, the AC50 in experiment [18] was 2.91 µM (active).
As to `S=c1[nH]c2ccccc2[nH]1`, the compound was called inactive in [11] and in experiment [16]. The concentration at half-maximal activity (AC50) is 0.0688 µM (active) in experiment [15] and 2.02 µM (active) in [17].
As for `CCC(=O)c1ccc(Cl)cc1`, the compound was called inactive in [13].
Turning to `c1ccc(Nc2ccc3ccccc3c2)cc1`, the AC50 in experiment [18] is 25 µM (active); in experiment [3], 5.24 µM (active). Besides, the outcome in experiment [1], in experiment [2], in experiment [4], in experiment [5], in experiment [6] and in [7] was inactive. For the same compound, the compound was classed as inactive in experiment [19].
With `CCCCCCCCCCCC#N`, the call in [11] was inactive.
For the compound `C=COCCCl`, the result in [10] and in experiment [19] was inactive.
